PubChem BioAssay (NCATS)
Inconclusive results are not listed. Unmarked numbers belong to inactive results. Activity calls are given as the source filed them. The call rests on the fitted dose curve; in most records, active means well fitted cell-killing curve with a large enough effect; inconclusive means small, poorly fitted or top-dose-only effect, or effect the other way; inactive means flat fitted curve, though single readings scatter.

The molecules below were run on CAOV3 (assay: Primary qHTS to identify gynecologic anti-cancer compounds using libraries of approved drugs and bioactive compounds (AID 1345084; further: nearly all actives have a fitted effect of over 55% in size)). Conditions: Gynecologic cancer cell panel viability, ATPlite luminescence, 48 h; series mostly up to 57.5 µM; activity change, negative = cytotoxicity: at the top concentration.
Description: National Center for Advancing Translational Sciences [NCATS] Assay Overview: Chemotherapeutic drug responses vary from cancer to cancer and from patient to patient. These variations could be caused by a number of factors including patient genomic background, tumor mutations, tumor heterogeneity, and aspects of drug treatment. Chemotherapeutic drug resistance is also a common issue and can lead to ineffective treatment and patient death. Here we have profiled the cell killing effects of thousands of compounds to characterize the responses in three gynecological cancers, identify cancer-selective compounds, and understand the diversity of responses to these compounds from pan-cancer suppressors to single cell line selective compounds. In this assay, we screened a 7,914 compound drug library that included approved drug and bioactive compounds in six ovarian, three cervical, and […] placental cancer cell lines using the ATPlite assay for cell viability. […] The cervical cancer cell lines included HeLa, Ca Ski, and C-33 A. The placental cancer cell lines included JEG-3. HEK 293T cells were used as the control cell line to determine the selectivity index. ATPlite is a luminescence based assay reliant on the conversion of a luciferase substrate to light in the presence of ATP. As a cytotoxic compound will suppress growth and decrease the number of cells, the concentration of ATP will decrease, and less light signal will be detected in the well.
Assay Protocol Summary: 1,000 cells in 4 uL of media were dispensed into white, solid bottom 1536-well plates using a Multidrop Combi (Thermo Scientific). The Assay plates were incubated for 16 hours at 37 C with 5% CO2 in assay plates, followed by the addition of 23 nL of DMSO or drug dissolved in DMSO. Each compound was assayed in five concentrations (0.092, 0.46, 2.3, 11.5, and 57.5 uM), using the automated Wako 1536 Pin Tool workstation and incubated at 37 C with 5% CO2 48 hours. 4 uL of ATPlite, the ATP monitoring reagent, was then added to the each well of the assay plates using the Multidrop Combi reagent dispenser followed by incubation for 15 minutes at room temperature. The resulting luminescence was measured using the ViewLux plate reader.
On the % scale 0 is the no-effect control and ±100 the full control effect; potency means the concentration at half of the fitted maximal effect.

Row | SMILES | Potency | activity change, negative = cytotoxicity
1 | CC1(C)CC(=O)C2=C(C1)NC(=S)NC2c1cccc(O)c1 (stereo not given) | 3.55 µM (active) | 
2 | CC(=O)c1c(O)cc(O[C@@H]2O[C@H](CO)[C@@H](O)[C@H](O)[C@H]2O)cc1O |  | -6.15% [at 38.5 µM]
3 | CC1OC(OC2CCC3(C)C(CCC4(C)C3CC=C3C5CC(C)(C)CCC5(C(=O)OC5OC(CO)C(O)C(O)C5O)CCC34C(=O)O)C2(C)C)C(O)C(O)C1O (stereo not given) |  | 16.9% [at 25.3 µM]
4 | C=CC1(C)CC(OC(=O)/C(C)=C\COC(C)=O)C(C(=C)C(=O)O)C(O)C1C(=C)CO (stereo not given) |  | 20.6% [at 25.3 µM]
5 | C/C=C1\[C@H](O[C@@H]2O[C@H](CO)[C@@H](O)[C@H](O)[C@H]2O)OC=C(C(=O)OC)[C@H]1CC(=O)O |  | -6.84% [at 25.3 µM]
6 | C=CC(=O)Nc1cc(Nc2ncc(Cl)c(-c3c[nH]c4ccccc34)n2)c(OC)cc1N(C)CCN(C)C | 17.8 µM (active) | 
7 | CC1(C)CCC(C)(C)c2cc(C3(c4ccc(C(=O)O)cc4)OCCO3)ccc21 |  | 0.157%
8 | CC1=C2C[C@H]3O[C@@]3(C)CCC3O[C@@]3(C)C[C@@]2(O)OC1=O (stereo not given in full) |  | 2.64%
9 | CC(C)=CCC[C@](C)(O[C@@H]1O[C@H](CO)[C@@H](O)[C@H](O)[C@H]1O)[C@H]1CC[C@]2(C)[C@@H]1[C@H](O)CC1[C@@]3(C)CC[C@H](O)C(C)(C)C3[C@@H](O[C@@H]3O[C@H](CO)[C@@H](O)[C@H](O)[C@H]3O[C@@H]3OC[C@@H](O)[C@H](O)[C@H]3O)C[C@]12C (stereo not given in full) |  | 0.415% [at 11.6 µM]
10 | NC(=O)c1csc(C2OC(CO)C(O)C2O)n1 (stereo not given) |  | 7.16%
11 | NC(=O)c1cccc2cn(-c3ccc(C4CCCNC4)cc3)nc12 (stereo not given) |  | -17.6%
12 | C[C@@H]1O[C@@H](O[C@@H]2[C@@H](O[C@@H]3O[C@@H](C)[C@H](O[C@@H]4OC[C@H](O)[C@H](O[C@@H]5OC[C@@H](O)[C@H](O)[C@H]5O)[C@H]4O)[C@@H](O[C@@H]4OC[C@](O)(CO)[C@H]4O)[C@H]3O)[C@H](OC(=O)[C@]34CCC(C)(C)C[C@H]3C3=CCC5[C@@]6(C)C[C@H](O)[C@H](O[C@@H]7O[C@H](CO[C@@H]8OC[C@H](O)[C@H](O)[C@H]8O)[C@@H](O)[C@H](O)[C@H]7O)C(C)(C)C6CC[C@@]5(C)[C@]3(C)C[C@H]4O)OC[C@H]2O)[C@H](O)[C@H](O)[C@H]1O (stereo not given in full) |  | 6.96% [at 6.55 µM]
13 | CCOC(=O)CCN(C(=O)c1ccc2c(c1)nc(CNc1ccc(C(=N)N)cc1)n2C)c1ccccn1 |  | -4.91%
14 | CC(=O)OC1C(O)CC2(C)C(CCC(C)C23Cc2c(O)cc(CO)c(C=O)c2O3)C1(C)C (stereo not given) |  | 0.274% [at 25.3 µM]
15 | O=C(c1ccc2nccnc2c1)N1CCCCC1 |  | 3.89%
16 | C=CC(C)(O)CC[C@H]1C(=C)CCC2[C@](C)(C(=O)O)CCC[C@@]21C (stereo not given in full) |  | 4.4% [at 38.5 µM]
17 | C[C@H](CCC(=O)O)[C@H]1CC[C@H]2[C@@H]3C[C@H](O)[C@@H]4C[C@H](O)CC[C@]4(C)[C@H]3CC[C@]12C |  | 0.552%
18 | C/C=C1\[C@H](O[C@@H]2O[C@H](CO)[C@@H](O)[C@H](O)[C@H]2O)OC=C(C(=O)OC)[C@H]1CC(=O)OC[C@H]1O[C@@H](OCCc2ccc(O)cc2)[C@H](O)[C@@H](O)[C@@H]1O |  | -13.6% [at 25.3 µM]
19 | O=C(O)c1cc(-c2c(-c3ccccc3)nn3ccccc23)n[nH]c1=O |  | -6.52%
20 | C[C@@H]1O[C@@H](O[C@H]2[C@H](OC(=O)[C@]34CCC(C)(C)C[C@H]3C3=CCC5[C@@]6(C)CC[C@H](O[C@@H]7O[C@H](C(=O)O)[C@@H](O)[C@H](O)[C@H]7O[C@@H]7O[C@H](CO)[C@H](O)[C@H](O)[C@H]7O)[C@@](C)(C=O)C6CC[C@@]5(C)[C@]3(C)C[C@H]4O)O[C@H](C)[C@H](O[C@@H]3O[C@H](C)[C@H](O)[C@H](O)[C@H]3O)[C@@H]2O)[C@H](O)[C@H](O)[C@H]1O[C@@H]1OC[C@@H](O)[C@H](O[C@@H]2O[C@H](CO)[C@@H](O)[C@H](O)[C@H]2O)[C@H]1O (stereo not given in full) |  | 2.56% [at 6.55 µM]

Row | SMILES | Potency | activity change, negative = cytotoxicity
21 | COC(=O)C(C)C1CCC2(C)C(=O)C=CC(C)(O)C2C1O (stereo not given) |  | -3.62%
22 | COc1cc(O)cc(C)c1C(=O)O[C@@H]1[C@H](O)[C@@H](CO)O[C@H]1n1ccc(=O)[nH]c1=O |  | -29.6% [at 25.3 µM]
23 | Cc1nc(Nc2n[nH]c3c2CN(C(=O)NC(CN(C)C)c2ccccc2)C3(C)C)c2sccc2n1 (stereo not given) | 1.41 µM (active) | 
24 | O=C1C=CC(O)(/C=C/C(=O)OC[C@H]2O[C@@H](Oc3ccc(O)cc3)[C@H](O)[C@@H](O)[C@@H]2O)C=C1 |  | 14.9% [at 25.3 µM]
25 | CC(=O)O[C@H]1C(=O)[C@@]2(C)[C@H]([C@H](OC(=O)c3ccccc3)[C@]3(O)C[C@H](OC(=O)[C@H](O)[C@@H](NC(=O)c4ccccc4)c4ccccc4)C(C)=C1C3(C)C)[C@]1(OC(C)=O)CO[C@@H]1C[C@@H]2O |  | -17.1% [at 11.6 µM]
26 | CCOC(=O)c1sc(NC(=O)[C@H](C(C)C)n2c(=O)[nH]c3ccccc3c2=O)nc1C |  | 3.27%
27 | CC1(C)CC[C@]2(C(=O)O)[C@H](O)C[C@]3(C)C(=CCC4[C@@]5(C)CC[C@H](O[C@@H]6O[C@H](CO[C@@H]7OC[C@H](O)[C@H](O)[C@H]7O[C@@H]7OC[C@@H](O)[C@H](O)[C@H]7O)[C@@H](O)[C@H](O)[C@H]6O[C@@H]6O[C@H](CO)[C@@H](O)[C@H](O)[C@H]6O)C(C)(C)C5CC[C@]43C)[C@@H]2C1 (stereo not given in full) |  | -15.5% [at 11.6 µM]
28 | COc1cc2c(cc1O)CC[C@H]1[C@@H]2CC[C@]2(C)[C@H](O)CC[C@@H]12 |  | -7.6%
29 | CC(=O)SCC(=O)c1ccc(NS(=O)(=O)c2ccc(OCCCN(C)C)cc2)nc1 |  | -14.7%
30 | CN1CCN(C(=O)c2ccc3cc(CCNc4ncnc5ccc(C#N)cc45)ccc3c2)CC1 |  | 15%
31 | C=C1C(O)C(O)C2(CC3C(C)=CCC4C(C)(CO)CCCC34C)OC2C1O (stereo not given) |  | -8.51% [at 38.5 µM]
32 | CC(=O)c1ccc(O[C@@H]2O[C@H](CO)[C@@H](O)[C@H](O)[C@H]2O)cc1 |  | 37%
33 | C[C@@H]1CCC/C=C/[C@H]2CC(=O)C[C@@H]2[C@@H](O)/C=C/C(=O)O1 |  | -21.6%
34 | CCCC(=O)NCCc1csc(-c2ccc(Cl)cc2)n1 |  | -1.71%
35 | Cc1ccc(S(=O)(=O)n2ccc(-c3c(-c4ccc(Cl)cc4)noc3C)n2)cc1 |  | 0.543%
36 | CN(C)C/C=C/C(=O)Nc1cc2c(Nc3ccc(F)c(Cl)c3)ncnc2cc1OC1CCOC1 (stereo not given) | 10 µM (active) | 
37 | C=C1C(O)C[C@@H]2C(C(=O)O)=CO[C@@H](O[C@@H]3O[C@H](CO)[C@@H](O)[C@H](O)[C@H]3OC(=O)c3ccc(O)cc3)[C@H]12 (stereo not given in full) |  | -11.8% [at 25.3 µM]
38 | CC(=O)OC1C[C@]2(C)C(O)CC(C)=C[C@H](OC(=O)c3ccc(O)cc3)C2[C@]1(O)C(C)C (stereo not given in full) |  | 7.34% [at 25.3 µM]
39 | C/C1=C\CCC2=C[C@@H](OC2=O)c2c(C)coc2C1 |  | 9.17%
40 | CO[C@H]1C[C@@H]2CC[C@@H](C)[C@@](O)(O2)C(=O)C(=O)N2CCCC[C@H]2C(=O)O[C@H]([C@H](C)C[C@@H]2CC[C@@H](OP(C)(C)=O)[C@H](OC)C2)CC(=O)[C@H](C)/C=C(\C)[C@@H](O)[C@@H](OC)C(=O)[C@H](C)C[C@H](C)/C=C/C=C/C=C/1C |  | -13.3% [at 25.3 µM]
